# ALDH1A1 block: blocks purified human ALDH1A1 activity; Purified ALDH1A1, NADH fluorescence, propionaldehyde substrate; Potency, µM (top dose mostly 75.3 µM), inactives show at the highest dose activity, negative = inhibition, actives largely listed as inhibitors; 220,000 tested, 7.3% active; AID 1030; active = well fitted inhibition curve with a large enough effect, not every such curve was filed as active; inconclusive = small, poorly fitted or top-dose-only effect, or another doubt; inactive = no such curve, though single readings can be large or run the other way;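 note: potency is the fitted concentration of half-maximal effect; plate controls were no enzyme wells and a reference inhibitor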
# NPSR antag: neuropeptide S receptor (human) antagonism, cAMP; 220,000 tested, 1% active; CHO-NPSR cells, cAMP TR-FRET, antagonist mode; Q6W5P4; Potency, µM (series often up to 38.3 µM), inactives show top-dose activity change, negative = inhibition, most hits filed as inhibitors; AID 1461; note: potency is the fitted concentration of half-maximal effect; nearly all actives have a fitted effect of over 50% in size
# Target sequence (Q6W5P4 whole entry, looked up): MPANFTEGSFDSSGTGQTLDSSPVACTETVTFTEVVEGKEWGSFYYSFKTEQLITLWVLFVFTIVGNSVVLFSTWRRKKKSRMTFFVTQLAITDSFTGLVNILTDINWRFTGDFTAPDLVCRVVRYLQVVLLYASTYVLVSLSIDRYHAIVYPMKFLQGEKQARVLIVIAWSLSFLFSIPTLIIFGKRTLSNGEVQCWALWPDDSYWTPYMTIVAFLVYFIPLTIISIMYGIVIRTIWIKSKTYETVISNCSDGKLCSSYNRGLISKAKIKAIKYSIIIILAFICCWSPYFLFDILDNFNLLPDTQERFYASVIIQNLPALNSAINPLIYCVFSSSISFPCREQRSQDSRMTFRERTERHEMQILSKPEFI
# RGS12 GoLoco inh: RGS12 GoLoco-Gai1 interaction inhibition | 230,000 tested, 0.44% active | Potency, µM (top dose mostly 61.6 µM), inactives show top-dose activity, negative = inhibition, hits mostly inhibitors | Gai1:RGS12 GoLoco peptide FP, rhodamine, 10 min; active = well fitted inhibition curve with a large enough effect, not every such curve was filed as active; inactive = no such curve, though single readings can be large or run the other way; note: potency is the fitted concentration of half-maximal effect; nearly all actives have a fitted effect of over 30% in size
# KDM4E inh: blocks human JMJD2E demethylase activity | B2RXH2 | AID 2147 | 230,000 tested, 1.6% active | JMJD2E catalytic domain, FDH-coupled NADH fluorescence (FDH is formaldehyde dehydrogenase) | Potency, µM (top dose mostly 57.1 µM), for the others: top-dose activity change, negative = inhibition, most hits filed as inhibitors; active = well fitted inhibition curve with a large enough effect, not every such curve was filed as active; inconclusive = small, poorly fitted or top-dose-only effect, or another doubt; inactive = no such curve, though single readings can be large or run the other way;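 note: potency is the fitted concentration of half-maximal effect; 0% = wells with enzyme and -100% = buffer wells without enzyme; nearly all actives have a fitted effect of over 50% in size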
# Target sequence (B2RXH2 1-337 limits assumed): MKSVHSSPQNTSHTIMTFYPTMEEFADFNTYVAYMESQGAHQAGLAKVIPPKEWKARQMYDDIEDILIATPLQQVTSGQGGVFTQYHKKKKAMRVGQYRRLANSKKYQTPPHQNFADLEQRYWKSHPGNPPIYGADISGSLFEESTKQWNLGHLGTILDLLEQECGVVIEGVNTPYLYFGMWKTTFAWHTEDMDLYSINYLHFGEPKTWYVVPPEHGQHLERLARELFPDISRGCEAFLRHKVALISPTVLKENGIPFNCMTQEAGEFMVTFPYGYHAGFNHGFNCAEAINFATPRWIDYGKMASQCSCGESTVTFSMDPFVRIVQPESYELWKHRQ
# FBPA coupling cs: coupling enzyme interference in Giardia aldolase counter-screen. coupling enzyme system counterscreen, AmpLite Red fluorescence. activity change, negative = inhibition, % at 58.2 µM, hits read low. 290,000 tested, 0.67% active. AID 2472; in the data active = activity change below about -30%
#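 Activity here indicates interference with the coupling reaction, not aldolase inhibition. Compounds at 57.5 uM final met coupling enzymes for 10 min at RT; substrate and AmpLite Red detection followed, with a 525/598 nm fluorescence read after 20 min.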
# Sfp PPTase inh: Sfp phosphopantetheinyl transferase inhibition | Q9F4F7 | Biochemical Sfp PPTase activity, qHTS | Potency, µM, for the others: largest response in the series, negative = inhibition, hits mostly inhibitors | 310,000 tested, 3.5% active | AID 1490;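 note: the enzyme is Sfp with the accession as filed and its product quenches rhodamine fluorescence; potency is the fitted concentration of half-maximal effect; 0% = enzyme reaction without inhibitor and -100% = no enzyme wells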
#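 With Hepes-Na pH 7.6 buffer containing 10 mM MgCl2, Sfp (15 nM) modified BHQ-2-YbbR (12.5 uM) using rhodamine-CoA (5 uM). Two reads 30 minutes apart at 525/598 nm yielded each well's rate.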
# Active calls of the source: *; ? = inconclusive; . = no result given; [ ] = another dose, or the depositor's remark. Hits are enriched below; roughly 8.5% of the tested compounds scored in any of these assays. Unless noted, calls come from the whole dose curve; as a rule, active = well fitted curve in the direction sought with a large enough effect; inconclusive = small, poorly fitted or top-dose-only effect, or another doubt; inactive = no such curve, though single readings can be large; an effect the other way counts as inactive or inconclusive. Unless noted, % is set by controls: 0 for no effect and ±100 for the full control effect.
SMILES,ALDH1A1 block,NPSR antag,RGS12 GoLoco inh,KDM4E inh,FBPA coupling cs,Sfp PPTase inh
CCn1c(SCC(=O)Nc2cc(C)on2)nnc1-c1ccccc1,-1.0%,3.5%[46.1 µM],-5.8%,-5.0%,-1.4,7.4%
CCOC(=O)C1(CCOc2ccccc2)CCN(Cc2ccc(CO)o2)CC1,-9.4%,-15.6%,14.1%,3.6%,0.8,10.9%
Cc1nn(CCC#N)c(N)c1C1(O)C(=O)Nc2c(Cl)cc(Cl)cc21 (stereo not drawn),3.98µM*,-33.1%,-15.7%,-5.1%,-9.7,5.2%
O=C(NCc1ccc(Cl)cc1)c1cc(S(=O)(=O)N2CCCCC2)c[nH]1,.,.,.,.,1.4,1.4%
COC(=O)CNc1nc(C2CC2)nc2c1nnn2Cc1ccccc1Cl,1.58µM*,-7.9%[46.1 µM],4.7%,-4.6%,2.5,8.5%
CCN(CC)S(=O)(=O)c1ccc(N/N=C/c2cccnc2)nc1,.,-8.7%,6.9%,-12.3%,1.0,8.9%
COc1ccccc1N1CCN(CC(=O)c2ccc(F)cc2)CC1,.,.,.,.,-1.2,39.8µM*
Cc1cc(C)nc(N2CCN(C(=O)c3ccc(S(=O)(=O)N4CCCCCC4)cc3)CC2)n1,17.8µM*,-22.9%,-2.9%,-6.4%,0.2,5.9%
Cc1cccc(N/C(=N/S(=O)(=O)c2ccccc2)c2ccccc2)n1,.,.,.,.,-8.9,14.3%
Cc1c(O)ccc(C(=O)CN2CCN(c3ccc(F)cc3)CC2)c1O,.,.,.,.,1.3,10.3%
CCOc1ccc(/C=C/C2=CC(C)(C)NC(=S)N2)cc1,12.6µM*,2.8%,1.7%,-12.2%,0.4,-5.6%
O=C(O)COc1ccc(C(=O)c2ccccc2)cc1,1.1%,3.5%,-0.9%,-8.6%,10.0,28.2%
O=C1C=C(Nc2ccccc2C(=O)O)c2ccccc2C1=O,.,-41.9%,1.3%,?,-48.9*,-8.2%
NC(=S)NCc1cccnc1,1.3%,-19.4%,-0.3%,11.0%,0.6,-0.6%
O=C(N/N=C\CCc1ccccc1)c1ccco1,10.8%,2.5%,10.8%,-1.7%,-1.7,19.4%
O=C1c2ccccc2NC(c2cccnc2)N1c1ccccc1F (stereo not drawn),?,13.8%,-14.1%,?,5.8,-4.4%
CC(=O)NC(NC(=S)Nc1ccc(S(N)(=O)=O)cc1)C(Cl)(Cl)Cl (stereo not drawn),.,57.1%,1.9%,4.2%,3.4,14.9%
CCOC(=O)C1=C(c2ccccc2)NC(=O)NC1c1cc(Br)c(O)c(OC)c1 (stereo not drawn),22.4µM*,0.2%,-6.8%,16.0%,-4.9,-5.7%
Oc1cccc(/C=N/Nc2nn3cnnc3c3ccccc23)c1,.,10.0%,13.5%,-2.8%,1.0,5.3%
COc1ccc(S(=O)(=O)Nc2nc3c(s2)CCCC3)cc1,?,1.3%,4.3%,11.5%,2.8,-1.0%
Cc1cc2cc(CNC(=O)c3ccc4c(c3)OCO4)ccc2[nH]1,35.5µM*,-19.4%[46.1 µM],9.9%,?,0.4,8.9%
O=c1c2oc3ccccc3c2[nH]c(=S)n1-c1ccc(F)cc1,-6.3%,10µM*,4.8%,-24.1%,-2.4,79.4µM*
Cc1[nH]c2ccc(F)cc2c1CCN(Cc1cccnc1)C(=S)Nc1ccc(F)cc1,?,10µM*,-7.7%,-9.2%,-9.6,-9.1%
COC(=O)C1C(=O)N2CCCSC2=C(C#N)C1c1cccs1 (stereo not drawn),6.31µM*,-7.7%[46.1 µM],-5.6%,-5.8%,1.5,-0.1%
Cc1cc(OC(=O)CNC(=O)OC(C)(C)C)c2c(C)cc(=O)oc2c1,15.8µM*,-13.1%[46.1 µM],-11.7%,-5.4%,4.5,9.5%
SMILES,ALDH1A1 block,NPSR antag,RGS12 GoLoco inh,KDM4E inh,FBPA coupling cs,Sfp PPTase inh
CC1(C)Cc2c(sc(NC(=O)c3ccccc3)c2C(=O)O)CO1,22.4µM*,-24.0%,-11.9%,?,-18.7,-20.7%
CC1Cc2cc(/C(O)=C3/C(=O)C(=O)N(CCN4CCOCC4)C3c3ccc([N+](=O)[O-])cc3)ccc2O1 (stereo not drawn),.,.,.,.,3.0,-8.4%
Cn1c(=O)c2[nH]c(CCCCc3nc4c([nH]3)c(=O)n(C)c(=S)n4C)nc2n(C)c1=S,11.6%[13.5 µM],.,8.2%[14.2 µM],.,.,.
COc1ccccc1N1CCN(CCCCN2C(=O)C3CCCCN3C2=O)CC1 (stereo not drawn),.,.,.,.,3.1,-7.7%
FC(F)(F)c1cnc(NNC(=S)Nc2cccnc2)c(Cl)c1,2.24µM*,8.5%,3.8%,5.9%,-2.3,-26.4%
COc1cccc(C(=O)C(C#N)=C(SC)SC)c1,7.08µM*,?,-8.2%,1.0%,0.8,3.98µM*
Cc1cc(-c2nnc(SCCC(=O)Nc3ccccc3)o2)no1,.,.,.,.,.,4.7%
COc1ccc(S(=O)(=O)N(C)CC(=O)NCCCn2ccnc2)cc1Cl,.,.,.,.,1.9,14.7%
O=C(NCc1cccs1)C1CCCN(C(=O)Nc2ccccc2)C1 (stereo not drawn),.,.,.,.,0.6,5.2%
Cc1ccc(C(=O)c2cc([N+](=O)[O-])ccc2N2CCCCC2)cc1,20µM*,-29.3%,-0.2%,-1.4%,0.4,-15.2%
CC(=O)NN1C(=O)/C(=C\c2ccc(Br)o2)SC1=S,?,-11.2%,29.9%,0.1%,-15.1,56.2µM*
CCS(=O)(=O)c1ccc2oc(Nc3cc(C)cc(C)c3)nc2c1,?,-29.5%[46.1 µM],14.5%,-3.1%,-5.8,1.1%
COC(=O)C1=C2SC(C)C(=O)N2C(N)=C(C#N)C1c1ccc(OC)c(OC)c1 (stereo not drawn),12.6µM*,4.9%[46.1 µM],15.6%,-17.5%,1.6,35.5µM*
Cc1nc(Nc2ccccc2)sc1C(=O)c1ccccc1,?,28.0%,-7.0%,0.5%,6.6,0.2%
COC(=O)c1c(NC(=S)NNC(=O)c2ccc(Cl)s2)sc(C(=O)N(C)C)c1C,.,.,.,.,.,3.9%
Cc1c(C(=O)N2CCCCC2)c(S(=O)(=O)NCc2ccc(Cl)cc2)c(C)n1C,.,.,.,.,1.1,11.4%
COc1ccccc1C1C(C(=O)c2cc3ccccc3o2)=C(O)C(=O)N1CCN1CCOCC1 (stereo not drawn),20µM*,8.2%[46.1 µM],-4.0%,-19.5%,-3.1,-22.5%
Cc1ccoc1C(=O)N1CCN(C(=O)c2occc2C)CC1,.,.,.,.,-1.3,-7.5%
N#Cc1c(C(F)(F)F)cc(=O)n2c1[nH]c1ccccc12,.,.,.,.,20.8,17.0%
O=C(/C=C/c1ccccc1)c1ccc2c(c1)OCCCCO2,?,-26.9%[46.1 µM],6.4%,-3.3%,-2.5,-9.2%
COC(=O)CCC(=O)OC1(C)C(=O)C2=CN(Cc3ccc(OC)cc3)C(c3ccc(OC)cc3)=CC2=C(Br)C1=O (stereo not drawn),3.16µM*,.,26.4%[14.2 µM],-23.4%[11.4 µM],-3.2,5.3%
